Data published in PubChem BioAssay AID1159580 (chemical genetic matrix, 2015).
The campaign covered roughly 5,500 compounds. About 2,000 (36%) were called active. About 18% were inconclusive and are not listed. This is one part of the list. Values without a mark were called inactive. Rule as the data show it: active = normalized growth mostly below about 0.91 (no sharp cut-off); inconclusive = no clear call, values can overlap the other calls; inactive = mostly above about 0.92.

Test: chemical genetic growth profiling, strain panel (AID 1159580);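 also: tested at 20 µM; growth read once vehicle control cultures reached saturation at 30 °C; 1 = growth at the plate median or of vehicle wells; lower values mean less growth of the strain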
Details: S. cerevisiae deletion strains, growth OD
[1] = locus YAL040C, strain CLN3, active compounds read low
[2] = locus YCL061C, strain MRC1 (second series), active compounds read low
[3] = locus YDR363W, strain ESC2, active compounds read low
[4] = locus YER002W, strain NOP16, active compounds read low
[5] = locus YNL153C, strain GIM3, active compounds read low
[6] = locus YNL175C, strain NOP13, active compounds read low
[7] = locus YNL197C, strain WHI3, active compounds read low
[8] = locus YNL224C, strain SQS1, active compounds read low
[9] = locus YOR083W, strain WHI5 (second series), active compounds read low

| Compound | normalized growth (locus YAL013W, strain DEP1, active compounds read low) | normalized growth [1] | normalized growth [2] | normalized growth [3] | normalized growth [4] | normalized growth (locus YMR307W, strain GAS1, active compounds read low) | normalized growth (locus YNL128W, strain TEP1, active compounds read low) | normalized growth [5] | normalized growth [6] | normalized growth [7] | normalized growth [8] | normalized growth [9] | normalized growth (locus YGR078C, strain PAC10, active compounds read low) | normalized growth (locus YJR075W, strain HOC1, active compounds read low) |
| --- | --- | --- | --- | --- | --- | --- | --- | --- | --- | --- | --- | --- | --- | --- |
| N[C@@H](Cc1cnc[nH]1)C(=O)O | 0.963 | 0.939 | 0.987 | 0.979 | 0.991 | 0.986 | 0.978 | 1.01 | 0.989 | 0.988 | 0.996 | 1.03 |  |  |
| O=Nc1c(-c2c(O)[nH]c3ccccc23)[nH]c2ccccc12 |  | 0.529 (active) | 0.997 | 0.976 | 0.587 (active) |  |  | 1 | 0.676 (active) | 0.869 (active) | 0.951 | 0.46 (active) | 0.985 | 1.01 |
